Test [1] can be described thus: Nuclear factor erythroid 2-related factor 2/antioxidant responsive element (Nrf2/ARE) small molecule agonists: qHTS cell viability counter screen in human keratinocytes (AID 1919968; active means well fitted curve in the direction sought with a large enough effect in the repeat runs; an effect the other way counts as inactive or inconclusive; further: nearly all actives have a fitted effect of over 55% in size). An outline of the steps: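 Seed 1,500 KeratinoSens cells per well, then incubate 5 h at 37 C/5% CO2. Add compounds in DMSO and incubate 23 h. Add CellTiter-Fluor, wait 1 h and read fluorescence.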
For orientation: Quantitative high-throughput screening tests each substance at several concentrations.

Test [2] is described as follows: Nuclear factor erythroid 2-related factor 2/antioxidant responsive element (Nrf2/ARE) small molecule agonists: luciferase reporter gene qHTS assay in human keratinocytes (AID 1919969). Further: nearly all actives have a fitted effect of over 35% in size. Further: potency means the concentration at half of the fitted maximal effect. On the technique in general: Reporter assays use an easily measured gene product as a stand-in for the process of interest.
The target in test [3] is Gonadotropin-releasing hormone receptor (Homo sapiens) (UniProt P30968). The experiment in a line: Human gonadotropin-releasing hormone receptor (GnRHR) small molecule agonists, calcium flux assay in GnRHR-HEK293 cells (AID 1920063). Further: nearly all actives have a fitted effect of over 35% in size. An outline of the steps: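 Cells: HEK293 stably expressing human GnRHR. Steps: overnight (18 h) culture, 1 h calcium dye loading at 37 C, compound addition, kinetic fluorescence read at 480/540 nm. Each compound tested at 15 concentrations in triplicate.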
(A change in cytosolic calcium serves as a functional read-out for many receptors and channels.)

Test [4] deals with KiSS-1 receptor (Homo sapiens) (UniProt Q969F8). The experiment in a line: Human kisspeptin (KISS1R) small molecule agonists, calcium flux assay in KISS1R-HEK293 cells (AID 1920064; active means well fitted curve in the direction sought with a large enough effect in the repeat runs; an effect the other way counts as inactive or inconclusive). An outline of the steps:
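Cells plated and incubated 18 h; dye added, 1 h at 37 C; compounds in DMSO pinned in; signal read at 480/540 nm every second for 3 min. Each compound tested at 15 concentrations in triplicate.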

Test [5] is described as follows: p53 small molecule agonists, cell-based qHTS assay with human liver microsomes (AID 1963577).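 Further: p53 response element beta-lactamase reporter cells with liver microsomes plus NADPH.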 An outline of the steps:
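Cells carrying a p53-responsive bla reporter were rested 5 h (37 C, 5% CO2) before compound transfer. Human liver microsomes plus NADPH, 0.5 mg/mL final apiece, supplied metabolism during the 16 h 37 C exposure.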

Test [6] can be described thus: p53 small molecule agonists, cell-based qHTS assay with human liver microsomes: qHTS cell viability counter screen (AID 1963579). Further: nearly all actives have a fitted effect of over 45% in size. Put shortly: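 Seed p53RE-bla cells at 4,000 per well; incubate 5 h at 37 C; add compound, human liver microsomes and NADPH; incubate 16 h at 37 C; add CellTiter-Glo; after 30 min at room temperature, read luminescence.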
Test [7] can be described thus: p53 small molecule agonists, cell-based qHTS assay with rat liver microsomes: qHTS cell viability counter screen (AID 1963580). Further: nearly all actives have a fitted effect of over 45% in size. Put shortly:
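HCT-116 p53RE-bla, 4,000 cells/well, 5 h pre-incubation; cpd + rat liver microsomes 0.5 mg/mL + NADPH 0.5 mg/mL (final); 16 h, 37 C; CellTiter-Glo, 30 min RT; luminescence.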

Test [8] can be described thus: p53 small molecule agonists, cell-based qHTS assay: qHTS cell viability counter screen (AID 1963581). Further: nearly all actives have a fitted effect of over 45% in size. An outline of the steps:
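Cells: HCT-116 with p53 response element-driven beta-lactamase. Treatment: 16 h, 37 C, compounds in DMSO. Read: CellTiter-Glo luminescence after 30 min RT.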

For test [9], the target named is Muscarinic acetylcholine receptor M1 (Homo sapiens) (UniProt P11229). The experiment in a line: Cholinergic receptor muscarinic 1 (CHRM1) small molecule antagonists, cell-based qHTS assay (AID 1963588). Further: nearly all actives have a fitted effect of over 40% in size. Put shortly:
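CHRM1-CHO calcium-flux assay, antagonist mode. Cells were seeded 18 h, dye-loaded 1 h at 37 C and given compound for 5 min at RT, then acetylcholine was added at 50nM. FDSS fluorescence was read 3 min; 15 concentrations, three runs.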

Test [10] shares this target. The experiment in a line: Cholinergic receptor muscarinic 1 (CHRM1) small molecule agonists, cell-based qHTS assay (AID 1963589). Further: nearly all actives have a fitted effect of over 35% in size. An outline of the steps:
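Agonist-mode qHTS in CHO cells stably carrying human muscarinic M1. Intracellular calcium is tracked by fluorescence every second after compound transfer; each compound runs at 15 concentrations in three independent runs.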

The nature of test [11]: cAMP Responsive Elements (CRE) small molecule agonists, cell-based qHTS assay (AID 1963590). Put shortly:
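Agonist mode qHTS in CRE-bla HEK 293T cells: compounds dosed from DMSO for 3 h at 37 C/5% CO2, followed by LiveBLAzer B/G FRET substrate for 2 h at room temperature.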

A short description of test [12]: cAMP Responsive Elements (CRE) small molecule antagonists, cell-based qHTS assay (AID 1963591; active means well fitted inhibition curve with a large enough effect in the signal ratio in the repeat runs, not every such curve was filed as active; the % refers to the signal ratio). An outline of the steps:
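Antagonist mode: test compounds are co-incubated with the adenylyl cyclase activator NKH477 (0.25 uM final) on CRE-bla HEK293T cells for 3 h at 37 °C, followed by LiveBLAzer substrate loading.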

For test [13], the target named is Beta-2 adrenergic receptor (Homo sapiens) (UniProt P07550). The experiment in a line: Adrenergic beta2 receptor (ADRB2) small molecule antagonists, cell-based qHTS assay (AID 1963592). Further: series mostly up to about 92 µM; nearly all actives have a fitted effect of over 50% in size. An outline of the steps:
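Cells (CHO, stable ADRB2 overexpression) incubated 18-20hr at 37C; compounds added from DMSO; agonist mix (1nM isoproterenol, 100uM IBMX, 25uM Ro-20-1724) added; 0.5hr RT; d2-cAMP and anti-cAMP-cryptate added; 1hr RT; 665/615 nm read.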

Test [14] has as its target D(2) dopamine receptor (Homo sapiens) (UniProt P14416). The experiment in a line: Dopamine D2 receptor (DRD2) small molecule agonists, cell-based qHTS assay (AID 1963594). Further: nearly all actives have a fitted effect of over 35% in size. Put shortly:
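cAMP accumulation in DRD2-HEK293 cells measured by HTRF after 1 h detection; compounds added 10 min before NKH477 (200nM […]) forskolin-analogue stimulation, 30 min at room temperature, with Ro20-1724 present at 0.1 mM final.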

For test [15] the target is unchanged. The experiment in a line: Dopamine D2 receptor (DRD2) small molecule antagonists, cell-based qHTS assay (AID 1963595; active means well fitted inhibition curve with a large enough effect in the signal ratio in the repeat runs, with a control signal flat; the % refers to the signal ratio). An outline of the steps: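 Cells were plated and grown for 24 h at 37 °C. Ro20-1724 (0.1 mM final) went in first, then compound for 10 min. NKH477 (200 nM) with quinpirole (12 nM) followed for 30 min at RT, then HTRF detection reagents for 1 h.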

In test [16] the target is 5-hydroxytryptamine receptor 2A (Homo sapiens) (UniProt P28223). The experiment in a line: 5-hydroxytryptamine receptor 2A (HTR2A) small molecule antagonists, cell-based qHTS assay (AID 1963586). Further: nearly all actives have a fitted effect of over 45% in size. Put shortly:
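Antagonist-mode intracellular calcium assay: DOI (4 nM) added after 5 min compound pre-incubation at room temperature to dye-loaded HTR2A-CHO cells. Fluorescence followed for 3 min, sampled every second.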

Test [17] has the same target. The experiment in a line: 5-hydroxytryptamine receptor 2A (HTR2A) small molecule agonists, cell-based qHTS assay (AID 1963587). Further: nearly all actives have a fitted effect of over 30% in size. Put shortly:
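Kinetic calcium-flux fluorescence (2 min, 1 sec intervals) after compound addition in agonist mode. HTR2A-CHO cells were cultured 18 h, then dye-loaded 1 h at 37 C.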

Test [18] deals with Beta-2 adrenergic receptor (Homo sapiens) (UniProt P07550). The experiment in a line: Adrenergic beta2 receptor (ADRB2) small molecule agonists, cell-based qHTS assay (AID 1963593).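 Further: CHO cells stably overexpressing human ADRB2.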 Put shortly: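 CHO cells stably over-expressing ADRB2 were plated overnight at 37C, then dosed with compounds plus a stimulation mix containing 100uM IBMX and 25uM Ro-20-1724 for 0.5hr at room temperature. cAMP was measured by HTRF competition, 1hr.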

A short description of test [19]: p53 small molecule agonists, cell-based qHTS assay (AID 1963582; active means well fitted activation curve with a large enough effect in the signal ratio in the repeat runs, not every such curve was filed as active; the % refers to the signal ratio). An outline of the steps:
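Quantitative HTS in p53RE-bla cells: after a 5 h settling period, compounds delivered in DMSO were left on cells for 16 h at 37 C, and reporter induction was measured as fluorescence following 2 h substrate loading.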

Results filed as inconclusive are left out. The source holds several records for some structures; these can differ, active in one and inactive in another. Active and inactive are the calls of the source. Unless noted, the call rests on the fitted dose curve.

This passage reports Potency results from PubChem BioAssay (Tox21).

Chain of 5-hydroxytryptamine receptor 2A (Homo sapiens) (P28223 whole entry, looked up): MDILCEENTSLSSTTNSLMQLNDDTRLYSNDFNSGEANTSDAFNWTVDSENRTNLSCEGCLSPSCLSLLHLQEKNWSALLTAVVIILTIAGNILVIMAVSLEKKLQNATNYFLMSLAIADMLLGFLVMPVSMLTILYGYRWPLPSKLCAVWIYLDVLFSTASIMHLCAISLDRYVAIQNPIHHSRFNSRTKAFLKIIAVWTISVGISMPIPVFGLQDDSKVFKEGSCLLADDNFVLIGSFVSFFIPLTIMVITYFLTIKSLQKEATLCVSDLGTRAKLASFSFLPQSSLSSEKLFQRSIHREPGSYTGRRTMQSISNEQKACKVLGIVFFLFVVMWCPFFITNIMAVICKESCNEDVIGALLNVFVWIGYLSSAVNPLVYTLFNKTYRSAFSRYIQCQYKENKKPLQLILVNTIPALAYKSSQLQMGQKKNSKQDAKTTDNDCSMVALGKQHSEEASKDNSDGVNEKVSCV
Chain of Muscarinic acetylcholine receptor M1 (Homo sapiens) (P11229 whole entry, looked up): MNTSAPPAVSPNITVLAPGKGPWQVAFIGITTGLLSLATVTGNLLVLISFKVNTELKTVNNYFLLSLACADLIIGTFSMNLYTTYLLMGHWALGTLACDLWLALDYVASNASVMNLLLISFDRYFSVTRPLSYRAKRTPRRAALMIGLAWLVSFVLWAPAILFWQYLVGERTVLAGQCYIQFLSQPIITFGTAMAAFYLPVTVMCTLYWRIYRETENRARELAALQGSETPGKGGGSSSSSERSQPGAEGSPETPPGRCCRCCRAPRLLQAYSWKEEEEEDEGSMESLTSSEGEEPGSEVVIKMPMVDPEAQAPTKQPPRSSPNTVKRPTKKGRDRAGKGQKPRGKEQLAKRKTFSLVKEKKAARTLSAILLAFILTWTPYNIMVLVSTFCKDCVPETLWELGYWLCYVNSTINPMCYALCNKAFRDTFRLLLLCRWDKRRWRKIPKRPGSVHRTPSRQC
Chain of Beta-2 adrenergic receptor (Homo sapiens) (P07550 whole entry, looked up): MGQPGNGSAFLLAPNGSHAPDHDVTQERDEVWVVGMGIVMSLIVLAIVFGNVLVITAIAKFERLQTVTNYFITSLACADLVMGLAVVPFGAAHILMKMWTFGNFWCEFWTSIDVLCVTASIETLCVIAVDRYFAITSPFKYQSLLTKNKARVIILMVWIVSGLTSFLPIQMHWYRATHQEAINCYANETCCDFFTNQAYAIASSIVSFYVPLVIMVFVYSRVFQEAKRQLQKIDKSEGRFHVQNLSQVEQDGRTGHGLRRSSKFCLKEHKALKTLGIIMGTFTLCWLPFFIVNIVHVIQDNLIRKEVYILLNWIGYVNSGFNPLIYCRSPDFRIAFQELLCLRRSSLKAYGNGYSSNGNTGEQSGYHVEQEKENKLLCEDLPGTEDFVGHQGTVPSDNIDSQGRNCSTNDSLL
Chain of D(2) dopamine receptor (Homo sapiens) (P14416 whole entry, looked up): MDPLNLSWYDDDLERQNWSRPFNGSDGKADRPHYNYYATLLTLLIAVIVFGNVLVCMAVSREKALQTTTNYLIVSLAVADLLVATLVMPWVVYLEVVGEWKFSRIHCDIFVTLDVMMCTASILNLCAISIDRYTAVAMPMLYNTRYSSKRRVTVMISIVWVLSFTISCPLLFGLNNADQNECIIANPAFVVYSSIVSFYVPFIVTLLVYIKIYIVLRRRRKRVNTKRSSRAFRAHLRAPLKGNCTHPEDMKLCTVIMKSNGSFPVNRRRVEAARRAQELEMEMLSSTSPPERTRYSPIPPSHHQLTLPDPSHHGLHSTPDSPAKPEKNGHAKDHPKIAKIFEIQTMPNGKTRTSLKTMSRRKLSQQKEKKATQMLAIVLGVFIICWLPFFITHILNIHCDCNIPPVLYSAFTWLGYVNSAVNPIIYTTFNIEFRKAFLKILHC
Chain of KiSS-1 receptor (Homo sapiens) (Q969F8 whole entry, looked up): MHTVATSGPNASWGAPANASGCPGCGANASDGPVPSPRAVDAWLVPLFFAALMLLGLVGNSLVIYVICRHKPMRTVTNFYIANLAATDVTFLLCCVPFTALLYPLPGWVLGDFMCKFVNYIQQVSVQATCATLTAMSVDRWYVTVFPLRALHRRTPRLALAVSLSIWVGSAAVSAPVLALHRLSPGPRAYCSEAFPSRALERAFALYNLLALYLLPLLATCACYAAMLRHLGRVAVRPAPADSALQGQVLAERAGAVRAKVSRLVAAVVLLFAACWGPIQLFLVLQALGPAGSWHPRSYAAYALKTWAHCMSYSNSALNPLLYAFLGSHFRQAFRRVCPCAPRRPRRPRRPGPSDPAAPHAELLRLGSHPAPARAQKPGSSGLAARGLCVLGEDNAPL
Chain of Gonadotropin-releasing hormone receptor (Homo sapiens) (P30968 whole entry, looked up): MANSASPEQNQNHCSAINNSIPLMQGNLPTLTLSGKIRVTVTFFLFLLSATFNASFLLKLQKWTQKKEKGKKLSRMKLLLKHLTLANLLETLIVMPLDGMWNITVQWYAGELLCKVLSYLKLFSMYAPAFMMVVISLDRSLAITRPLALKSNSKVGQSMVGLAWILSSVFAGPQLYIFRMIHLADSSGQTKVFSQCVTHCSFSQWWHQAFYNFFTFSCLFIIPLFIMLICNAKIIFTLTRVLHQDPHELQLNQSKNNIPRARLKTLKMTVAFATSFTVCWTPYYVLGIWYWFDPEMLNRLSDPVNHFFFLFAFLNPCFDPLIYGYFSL

In the case of `CC1(C)O[C@H]2CC(=O)OC[C@]23[C@H]2CC[C@@]4(C)[C@H](c5ccoc5)OC(=O)[C@H]5O[C@]54[C@]2(C)C(=O)C[C@@H]13`, the Potency result in test [1], in [2], in [3], in [4], in test [5] and in test [6] was “inactive” each time. Moreover, the Potency entry in test [7], in test [8], in test [9], in test [10], in [11] and in test [12] was “inactive” in each case. Also, the Potency result in test [13], in test [14] and in [15] was “inactive” throughout.
`CCc1ccccc1O`: the Potency entry in test [1], in test [3], in [4], in test [6], in test [7] and in test [8] was “inactive” in each case. Also, the Potency result in [16], in [17], in test [9], in test [10], in test [11] and in test [12] was “inactive” in each case. For the same compound, the Potency entry in test [13], in [18], in test [14] and in test [15] was “inactive” each time. Besides, the Potency in test [2] was 60.8 µM (active) and inactive.
Take `CC1(C)[C@@H]2CC[C@]3(C2)[C@@H]1C(=O)CCC3(C)C`: the Potency result in test [1], in test [2], in [3], in test [4], in [5] and in test [6] was “inactive” in each case. The Potency entry in test [7], in test [8], in test [19], in [16], in [17] and in test [9] was “inactive” each time. In addition, the Potency result in test [10], in test [11], in [12], in test [13], in test [14] and in test [15] was “inactive” each time.
Regarding `OCCCCl`, the Potency result in test [1], in test [2], in test [3], in test [4], in test [5] and in test [6] was “inactive” throughout. Besides, the Potency entry in test [8], in test [19], in test [16], in test [17], in test [9] and in [10] was “inactive” throughout. The Potency entry in test [11], in [12], in test [13], in test [18] and in test [14] was “inactive” throughout.
For `CC(=O)CC(=O)Nc1ccccc1`, the Potency entry in test [1], in test [2], in test [3], in [4], in test [6] and in test [7] was “inactive” throughout. Further, the Potency entry in test [8], in test [16], in [17], in [9], in test [10] and in [11] was “inactive” in each case. Besides, the Potency entry in test [12], in test [13], in [14] and in test [15] was “inactive” throughout.
On to `C=C1C[C@]23C[C@@]1(O)CC[C@H]2[C@@]12C=C[C@H](O)[C@@](C)(C(=O)O1)[C@H]2[C@@H]3C(=O)O`, for which the Potency entry in [1], in test [2], in test [3], in test [4], in test [6] and in test [7] was “inactive” each time. Besides, the Potency entry in test [8], in test [16], in test [17], in test [10], in [11] and in [12] was “inactive” throughout. Also, the Potency entry in test [13], in test [14] and in test [15] was “inactive” throughout.
Turning to `CC(C)(C)OC(=O)c1cccc(N)c1`, the Potency result in [1], in [2], in test [3], in [4], in test [5] and in test [6] was “inactive” throughout. In addition, the Potency entry in [7], in test [19], in [16], in test [17], in test [9] and in [10] was “inactive” throughout. Moreover, the Potency result in [11], in [12], in test [13], in test [18], in test [14] and in test [15] was “inactive” in each case.
